Source: PubChem BioAssay (National Center for Advancing Translational Sciences (NCATS))
RXFP1 antag – RXFP1 (human) relaxin receptor antagonism | Q9HBX9 | HEK293-RXFP1, relaxin-stimulated cAMP HTRF, 30 min; hits give low values | activity change, negative = inhibition, % at 57.5 µM | 350,000 compounds, 0.59% hits | AID 1259400;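 active = activity change of -60% or lower, but not beyond a set lower limit; inconclusive = change between -60% and -40%, or beyond the set limit; inactive = change above -40%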
Target sequence (Q9HBX9 whole entry, looked up): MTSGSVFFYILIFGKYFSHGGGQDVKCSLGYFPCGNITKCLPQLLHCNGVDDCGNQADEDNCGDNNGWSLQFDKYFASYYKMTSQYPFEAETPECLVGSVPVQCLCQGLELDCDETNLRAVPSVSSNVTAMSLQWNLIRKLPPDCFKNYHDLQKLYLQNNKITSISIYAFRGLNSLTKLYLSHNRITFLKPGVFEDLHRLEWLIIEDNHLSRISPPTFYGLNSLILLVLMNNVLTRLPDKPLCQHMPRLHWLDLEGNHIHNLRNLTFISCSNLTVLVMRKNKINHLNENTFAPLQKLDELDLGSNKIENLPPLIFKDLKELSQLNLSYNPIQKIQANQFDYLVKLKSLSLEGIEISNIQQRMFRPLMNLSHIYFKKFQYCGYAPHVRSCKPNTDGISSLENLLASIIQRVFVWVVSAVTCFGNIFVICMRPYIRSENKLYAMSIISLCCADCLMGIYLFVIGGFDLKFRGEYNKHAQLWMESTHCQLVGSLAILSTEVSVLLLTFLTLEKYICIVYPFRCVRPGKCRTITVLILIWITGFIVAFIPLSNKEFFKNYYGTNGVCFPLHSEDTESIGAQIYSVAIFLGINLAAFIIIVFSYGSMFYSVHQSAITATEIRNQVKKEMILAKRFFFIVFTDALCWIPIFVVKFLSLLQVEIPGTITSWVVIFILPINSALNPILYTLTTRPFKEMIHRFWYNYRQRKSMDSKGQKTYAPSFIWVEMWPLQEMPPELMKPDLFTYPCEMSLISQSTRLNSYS
gsp ag – gsp mutant agonism; gsp mutant cells, cAMP HTRF, 30 min; Potency, µM (doses to about 76.9 µM), usual class: activators; 340,000 compounds, 0.13% hits; active = well fitted activation curve with a large enough effect; inconclusive = small, poorly fitted or top-dose-only effect, or another doubt; inactive = no such curve, though single readings can be large or run the other way; cell line not stated here;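 also: phosphodiesterase inhibitor Ro 20-1724 added with compounds to block cAMP breakdown; nearly all actives have a fitted effect of over 60% in size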
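Cells stably selected in G418 were plated at 2000/well, grown 16-24 hr, then given compounds in DMSO with the PDE inhibitor […] (300 uM solution added) for 30 min at 37C; cAMP was read by HTRF.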
gsp antag – antagonists of gsp mutant (McCune-Albright syndrome); gsp-mutant cells, cAMP HTRF, 30 min; 340,000 compounds, 0.4% hits; Potency, µM (highest dose often 76.9 µM), hits mostly inhibitors; calls by dose curve; cell line not stated here;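 also: intracellular cAMP measured with PDE inhibitor Ro 20-1724 present during compound exposure; nearly all actives have a fitted effect of over 65% in size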
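Cells in G418 medium, seeded 16-24 h, 37C; buffer exchange to DPBS + 1 mM CaCl2, 0.5 mM MgCl2, 0.05% BSA; cpds in DMSO + […] (300 uM stock), 30 min 37C; HTRF cAMP detection.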
RXFP1 agonist – agonists of human relaxin receptor RXFP1 | HEK293T-RXFP1 cAMP TR-FRET, 30 min; response scale: percent of porcine relaxin response, buffer zero | Potency, µM (series often up to 57.5 µM), actives largely listed as activators | 370,000 compounds, 0.3% hits | AID 2676; active = well fitted activation curve with a large enough effect; inconclusive = small, poorly fitted or top-dose-only effect; also: nearly all actives have a fitted effect of over 60% in size
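HEK293T cells stably expressing RXFP1 were pretreated with the PDE4 inhibitor Ro 20174, exposed to compounds for 30 min at 37C, lysed, and cAMP was read by TR-FRET. Data normalized to buffer (basal) and 29 nM porcine relaxin (100%).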
Numbers stand for hits; - = inactive; ? = inconclusive; . = no result given; ! = not active in a repeat; [ ] = dose if it differs, or a comment. Most compounds without a hit are left out; they make up all but 0.9% or so of the library.

SMILES	RXFP1 antag	gsp ag	gsp antag	RXFP1 agonist
CCC(C(=O)NCCc1cc(OC)ccc1OC)n1nc(C)c2c(C)n(-c3ccccc3)nc2c1=O (configuration not stated)	-	.	.	-
CC(=O)c1c(C)[nH]c(C(=O)OCC(=O)Nc2ccc(C)cc2[N+](=O)[O-])c1C	-	-	?	-
Cc1c(N=Nc2c(-c3ccc([N+](=O)[O-])cc3)[nH]n(C(N)=S)c2=O)cccc1[N+](=O)[O-]	-	-	8.91µM	-
CN1CCN(CC(=O)c2cc(C(C)(C)C)c(O)c(C(C)(C)C)c2)CC1	-85	-[15.4 µM]	-	-
Cc1cccc(NC(=O)c2cc(-c3ccc4c(c3)OCCO4)on2)c1	.	.	.	-
CC1(C)NC(=O)N(CC(=O)OCC(=O)c2ccc(Br)s2)C1=O	-	10µM	-	.
COc1ccc(CCN2C(=O)/C(=C\c3ccco3)SC2=S)cc1OC	-77.4	-	-	-
Cn1c(=O)c2c(ncn2CC(=O)OCC(=O)c2ccc(F)c(F)c2)n(C)c1=O	-	-	-	-
CC(=O)c1ccc(N2CCN(c3ccc(C(N)=O)cc3[N+](=O)[O-])CC2)cc1	-	-	32µM	-
CC1(C)OC[C@@H]2O[C@@]3(C(=O)O)OC(C)(C)O[C@H]3[C@@H]2O1	-	.	.	.
Cc1cc(C(=O)COC(=O)Cn2cnc3c2c(=O)n(C)c(=O)n3C)c(C)n1C	-	3.98µM	-	?
COC(=O)c1ccccc1N=Nc1c(N)n[nH]c1N	-	-[15.4 µM]	-	-
CCCC(=O)Nc1cccc(-c2nc3cc(C)c(C)cc3o2)c1C	.	.	.	-
O=C(CCCSc1nc2ccccc2[nH]1)N1CCN(c2ccccc2)CC1	-	-	-	-
CCCN1CCc2c(sc(NC(=O)CCS(=O)(=O)c3ccccc3)c2C(N)=O)C1	-	?	-	-
Cc1ccc(/C=C2\SC(=S)N(CCC(=O)NNC(=O)c3ccncc3)C2=O)cc1	-	-[15.4 µM]	39.8µM	-
O=C1NN=C(c2ccc(Br)cc2)CC1c1ccc(Cl)cc1 (configuration not stated)	-61	-	-	-
COc1ccc2oc(=O)c(-c3csc(Nc4ccc(O)cc4)n3)cc2c1	-	-	25µM	-
CCc1nnc(NC(=O)c2nc(S(=O)(=O)Cc3cccc(C)c3)ncc2Cl)s1	-	-[15.4 µM]	16µM	-
COc1ccc(-c2nc(-c3ccccc3)c(-c3ccc(O)cc3)[nH]2)cc1	-104.2	.	.	-
CCOc1ncccc1C(=O)OCC(=O)N1CCN(S(=O)(=O)c2ccc(Cl)cc2)CC1	-	7.9µM	-	-
CC(=O)N(C1=C(Cl)C(=O)c2ccccc2C1=O)C1CCCCC1	-98.7	-[15.4 µM]	?	-
O=C(Nc1cc(F)ccc1F)N1CCN(c2ccnc3cc(Cl)ccc23)CC1	.	-	?	-
O=C(N/N=C/c1ccc(-c2ccccc2)o1)c1ccccc1O	-85	?	-	-
CCCC(=O)N(C1CC(C)C(C#N)(C#N)C1(C#N)C#N)N(C)C (configuration not stated)	-85.2	-[15.4 µM]	-	-
SMILES	RXFP1 antag	gsp ag	gsp antag	RXFP1 agonist
Cc1cccc(CNC(=O)c2oc3c(c2C)-c2nn(Cc4cccc(Cl)c4)cc2CC3)c1	?	.	.	-
CCC(=O)NC(c1cccs1)c1cc([N+](=O)[O-])c2cccnc2c1O (configuration not stated)	?	-	?	-
O=[N+]([O-])/C=C\c1ccc(N2CCCC2)c(F)c1	-68	-	-	-
COc1cc(/C=C(\CCC(=O)O)c2nc3ccccc3s2)ccc1OCC(=O)Nc1c(Cl)cccc1Cl	-	-	28.2µM	.
COc1ccc(-c2nn(-c3ccccc3)cc2/C=C2/SC(=S)N(CCC(=O)O)C2=O)c(C)c1	-	-	32µM	-
Cc1ccccc1C(=O)NC1(C(F)(F)F)N=C(c2ccccc2)N(Cc2ccccc2)C1=O (configuration not stated)	.	.	.	-
CCCc1ccc2oc(C(=O)NCCc3nc(C(=O)OCC)cs3)c(C)c2c1	-79	-[15.4 µM]	?	-
CCCc1ccc2oc(C(=O)NCCc3cnn(C)c3)c(C)c2c1	?	-	-	-
Nc1ncccc1C(=O)OCC(=O)N1CCN(S(=O)(=O)c2ccc(Cl)cc2)CC1	-	-	-	-
COc1ccc2c(c1)CCc1c(C(=O)Nc3c(C)nn(Cc4ccc(Cl)c(Cl)c4)c3C)noc1-2	-	.	.	-
Cc1cccc(N2CCN(C(=O)c3ccc(CS(=O)Cc4ccc(Cl)cc4)o3)CC2)c1C (configuration not stated)	-78.5	-	-	-
CC(=O)Nc1ccc(NC(=O)CCCn2nc(C)c3sc4ccccc4c3c2=O)cc1	-	.	.	-
COc1ccc(Cn2c(-c3ccc(C)cc3)nc3c(c(=O)c4ccccc4n3C)c2=O)cc1	-	-	25.1µM	-
COc1ccc(OCCNC(=O)C(Cc2c[nH]c3ccccc23)NC(C)=O)cc1 (configuration not stated)	-	10µM	-	-
O=C(Nc1ccc2c(c1)OCCO2)c1cnc2ccccn2c1=O	-	8.9µM	-	.
CCCn1c(SCC(=O)N2CCc3ccccc3C2)nc2c1c(=O)n(C)c(=O)n2C	-	31.6µM	-	?
OC[C@H]1O[C@H](O[C@]2(CCl)O[C@H](CCl)[C@@H](O)[C@@H]2O)[C@H](O)[C@@H](O)[C@H]1Cl	-	.	.	.
COc1cccc(NC(=O)CN(C)C(=O)c2cc(-c3ccco3)nc3ccccc23)c1	-	-[15.4 µM]	-	-
Cc1ccc2oc(-c3cccc(N)c3)nc2c1	-	-[15.4 µM]	.	-
COc1ccc(C(=O)N=C2SC3CS(=O)(=O)CC3N2c2ccc(N(C)C)cc2)cc1OC (configuration not stated)	-75.8	?	-	-
CCN1CCc2c(sc(NC(=S)NC(=O)c3ccc(Cl)cc3)c2C(N)=O)C1	-110	-[15.4 µM]	-	-
O=C(NCc1ccccc1)c1nc(S(=O)(=O)Cc2ccccc2)ncc1Cl	-113.4!	-	-	-
Clc1ccccc1-c1nnc(COc2ccccc2)o1	-	.	.	-
Cc1ccc(C)c(NS(=O)(=O)c2ccc3c4c(cccc24)C(=O)N3)c1	-78.7	.	.	-
C[n+]1c2n(c3ccccc31)N=C(c1cc(C(C)(C)C)c(O)c(C(C)(C)C)c1)CS2	-85.5	-	-	-
SMILES	RXFP1 antag	gsp ag	gsp antag	RXFP1 agonist
CC(=O)N(C1CC(C)C(C#N)(C#N)C1(C#N)C#N)N(C)C (configuration not stated)	-	-[15.4 µM]	-	-
O=C(Nc1ccc(Br)cc1F)c1ccc2c(c1)N(Cc1ccccc1)C(=O)CS2=O (configuration not stated)	-72	-	?	-
Oc1ccc(Cl)cc1C1=Nc2ccccc2N=C(c2cccc(Br)c2)C1	-	.	.	?
COc1ccc(/C=N/NC(=O)C(=O)N2CCCC2)cc1	-	-[15.4 µM]	-	-
CCC(Oc1ccccc1F)C(=O)N1CCC(c2nc3ccccc3s2)CC1 (configuration not stated)	-	.	.	-
Oc1cccc(C2c3[nH]c4ccccc4c3CCN2Cc2ccoc2)c1 (configuration not stated)	-	-	-	-
O=C(NNC(=O)c1cccc(S(=O)(=O)N2CCN(c3ccccc3)CC2)c1)c1ccc(Cl)cc1	.	11µM	-	-
